# Laboratory results: PubChem BioAssay
# Active and inactive are the calls of the source. Unless noted, how the calls were made is not given here.
# Tests used:
# [1] = compounds binding Alexa647 anti-His antibody – biochemical, small-molecule microarray, 635 nm fluorescence, artefact control for SMM control protein annotation, primary screen (AID 1128); details: higher = more signal;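 further: score merges feature fluorescence with signal-to-noise for each printed compound spot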
# [2] = test system: Human papillomavirus type 1a E7 protein (residues 1-88); assay: HPV1a E7 small-molecule binders, primary screen, biochemical, small-molecule microarray, residues 1-88, 635 nm (AID 1129); details: small-molecule microarray binding, fluorescence 635 nm; higher = more signal
# [3] = target: Focal adhesion kinase 1 (Homo sapiens) (UniProt Q05397); assay: PTK2 protein binding on printed compound slides – biochemical, small-molecule microarray, 635/667 nm fluorescence, BSA, DTT, primary screen (AID 1130); details: 635 nm fluorescence, higher = more signal;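 further: composite of spot emission at 667 nm and signal to noise over triplicate slides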
# Chain of Focal adhesion kinase 1 (Homo sapiens) (Q05397 whole entry, looked up): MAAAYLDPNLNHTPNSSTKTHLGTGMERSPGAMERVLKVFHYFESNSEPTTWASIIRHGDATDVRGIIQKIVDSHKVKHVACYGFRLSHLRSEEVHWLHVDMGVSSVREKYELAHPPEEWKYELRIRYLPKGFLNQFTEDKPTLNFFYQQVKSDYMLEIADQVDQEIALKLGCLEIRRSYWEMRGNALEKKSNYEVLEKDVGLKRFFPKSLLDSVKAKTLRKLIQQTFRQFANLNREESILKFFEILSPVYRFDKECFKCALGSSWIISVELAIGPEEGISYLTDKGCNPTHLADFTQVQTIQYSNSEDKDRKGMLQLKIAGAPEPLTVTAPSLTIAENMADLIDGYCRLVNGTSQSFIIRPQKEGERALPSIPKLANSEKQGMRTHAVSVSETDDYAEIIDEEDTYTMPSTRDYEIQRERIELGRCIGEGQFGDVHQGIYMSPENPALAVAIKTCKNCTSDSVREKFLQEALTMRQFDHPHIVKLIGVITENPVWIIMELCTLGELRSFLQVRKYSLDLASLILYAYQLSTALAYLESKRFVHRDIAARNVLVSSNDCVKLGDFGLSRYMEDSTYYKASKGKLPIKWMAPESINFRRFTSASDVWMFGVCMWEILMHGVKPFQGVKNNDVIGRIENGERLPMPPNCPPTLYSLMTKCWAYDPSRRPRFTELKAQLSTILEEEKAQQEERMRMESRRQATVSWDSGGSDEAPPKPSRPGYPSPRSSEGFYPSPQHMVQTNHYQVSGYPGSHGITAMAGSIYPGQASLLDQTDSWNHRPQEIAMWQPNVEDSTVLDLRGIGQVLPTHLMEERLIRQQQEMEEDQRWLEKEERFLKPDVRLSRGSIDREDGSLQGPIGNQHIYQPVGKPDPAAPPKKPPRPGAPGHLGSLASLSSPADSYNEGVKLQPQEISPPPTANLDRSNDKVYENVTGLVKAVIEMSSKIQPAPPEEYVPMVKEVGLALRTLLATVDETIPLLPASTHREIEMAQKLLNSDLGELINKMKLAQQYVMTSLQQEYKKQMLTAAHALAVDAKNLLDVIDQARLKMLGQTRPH
# [4] = test system: Fibrinogen (Alexa647-labelled); assay: Alexa647-fibrinogen binding to printed small molecules – biochemical, small-molecule microarray, 635/667 nm fluorescence, artefact control for SMM control-protein annotation, profiling panel (AID 1131); details: fibrinogen-A647 binding fluorescence, higher = more signal;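 further: z-score merges 667 nm fluorescence with per-spot signal-to-noise over triplicate slides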
# [5] = target: Follistatin (Homo sapiens) (UniProt P19883); assay: FST protein binding to printed compounds – biochemical, small-molecule microarray, 635/667 nm fluorescence, primary screen (AID 1132); details: 635 nm fluorescence, higher = more signal
# Chain of Follistatin (Homo sapiens) (P19883 whole entry, looked up): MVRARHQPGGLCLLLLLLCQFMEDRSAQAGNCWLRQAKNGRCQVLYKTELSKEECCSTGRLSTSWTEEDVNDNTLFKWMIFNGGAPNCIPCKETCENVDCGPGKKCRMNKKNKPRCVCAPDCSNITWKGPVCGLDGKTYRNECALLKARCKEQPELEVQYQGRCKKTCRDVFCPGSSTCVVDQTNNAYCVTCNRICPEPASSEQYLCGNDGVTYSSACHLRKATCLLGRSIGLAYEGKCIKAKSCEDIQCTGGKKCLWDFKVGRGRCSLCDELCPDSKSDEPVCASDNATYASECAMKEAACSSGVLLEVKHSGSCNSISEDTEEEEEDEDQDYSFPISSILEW
# [6] = target: Fibroblast growth factor 2 (Homo sapiens) (UniProt P09038); assay: basic fibroblast growth factor binding to printed compounds – biochemical, small-molecule microarray, 635/667 nm fluorescence, primary screen (AID 1133); details: FGF2, fluorescence 635/667, higher = more signal
# Chain of Fibroblast growth factor 2 (Homo sapiens) (P09038 whole entry, looked up): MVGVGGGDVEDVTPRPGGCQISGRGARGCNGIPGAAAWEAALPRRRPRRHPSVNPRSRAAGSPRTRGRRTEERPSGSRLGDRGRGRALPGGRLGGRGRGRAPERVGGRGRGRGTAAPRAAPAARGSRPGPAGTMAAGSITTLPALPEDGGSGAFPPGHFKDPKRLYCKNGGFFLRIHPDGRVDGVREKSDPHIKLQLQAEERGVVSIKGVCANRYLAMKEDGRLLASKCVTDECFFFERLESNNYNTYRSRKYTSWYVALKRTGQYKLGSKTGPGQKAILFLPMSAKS
# [7] = JC-1 mitochondrial potential readout, lung cancer cells – cell-based, A549, JC-1 fluorescence, basal, 24 h, 100 nL, profiling panel (AID 1138); details: higher = more signal;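 further: A549 lung adenocarcinoma cells under basal conditions with no added stimulus; test concentration not given here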
# Lefty1 = Lefty1 protein binding to printed compounds – biochemical, small-molecule microarray, 635/667 nm fluorescence, primary screen (AID 1139); details: fluorescence 635/667, higher = more signal
# [8] = test system: wheat germ agglutinin (Triticum aestivum), Alexa647-labelled; assay: Alexa647-WGA lectin binding to printed small molecules – biochemical, small-molecule microarray, 635/667 nm fluorescence, artefact control for SMM control-protein annotation, profiling panel (AID 1140); details: WGA-A647 binding, 635 nm fluorescence, higher = more signal;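 further: score merges 667 nm feature emission with signal to noise over triplicate slides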
# [9] = target: Luciferin 4-monooxygenase (Photinus pyralis) (UniProt P08659); assay: inhibition of purified Photinus pyralis luciferase – biochemical, luminescence, purified enzyme, 2006 set, primary screen (AID 1141); details: purified firefly luciferase, SteadyGlo luminescence, 30 min; higher = more signal, called active from +8 up or from −8 down;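 further: cell-free assay with purified firefly luciferase at 100 ng per well in PBS; test concentration not given here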
# Chain of Luciferin 4-monooxygenase (Photinus pyralis) (P08659 whole entry, looked up): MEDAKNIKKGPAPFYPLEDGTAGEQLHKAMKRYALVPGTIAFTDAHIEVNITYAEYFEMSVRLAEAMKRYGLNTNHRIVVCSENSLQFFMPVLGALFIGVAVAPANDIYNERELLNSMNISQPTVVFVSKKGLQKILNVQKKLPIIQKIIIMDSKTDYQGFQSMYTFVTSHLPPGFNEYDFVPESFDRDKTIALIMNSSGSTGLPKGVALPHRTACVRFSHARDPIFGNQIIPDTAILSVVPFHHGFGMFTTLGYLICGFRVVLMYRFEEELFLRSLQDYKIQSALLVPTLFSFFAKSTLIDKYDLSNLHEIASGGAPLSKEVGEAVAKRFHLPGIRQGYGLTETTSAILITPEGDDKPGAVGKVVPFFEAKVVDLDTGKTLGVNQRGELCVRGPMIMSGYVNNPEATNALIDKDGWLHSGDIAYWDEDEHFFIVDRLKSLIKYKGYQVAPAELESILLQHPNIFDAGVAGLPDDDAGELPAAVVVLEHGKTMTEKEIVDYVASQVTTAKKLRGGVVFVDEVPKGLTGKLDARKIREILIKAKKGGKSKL
# [10] = test system: Wnt5a (protein binding on small-molecule microarray); assay: small molecules binding Wnt5a protein – biophysical, small-molecule microarray, 635/667 nm fluorescence, primary screen (AID 1142); details: 635 nm fluorescence, higher = more signal;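 further: fluorescence read at 667 nm with signal to noise per printed feature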
# [11] = ATP-based viability of Huh7 replicon cells – cell-based, CellTiter-Glo luminescence, basal, 48 h, cytotoxicity control for HCV replication inhibitor project, primary screen (AID 1143); details: higher = more signal, called active from +8 up or from −8 down;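 further: Huh7 hepatoma cells carrying a hepatitis C replication reporter with no stimulus; test concentration not given here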
# [12] = Pseudomonas biofilm growth suppression – PAO1 strain, BacTiter-Glo luminescence, LB-PBS, primary screen (AID 1144); details: P. aeruginosa PAO1 biofilm, 12 h, higher = more signal
# [13] = basal CRE-LacZ reporter activity in PC12 – cell-based, unstimulated, primary screen (AID 1145); details: no forskolin, luminescence, 4.5 h, higher = more signal, called active from +8 up or from −8 down
# [14] = forskolin-driven CRE-LacZ activity in PC12 – cell-based, CRE-LacZ reporter, forskolin-stimulated, primary screen (AID 1146); details: luminescence, 4.5 h, higher = more signal, called active from +8 up or from −8 down;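 further: PC12 cells with 6xCRE LacZ reporter stimulated by forskolin 10 µM; beta-galactosidase reporter signal reflecting CREB driven transcription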
# [15] = target: Streptavidin (Streptomyces avidinii) (UniProt P22629); assay: compounds binding control protein streptavidin – biophysical, small-molecule microarray, 635/667 nm fluorescence, artefact control for SMM compound annotation, primary screen (AID 1147); details: higher = more signal;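 further: signal reflects streptavidin binding to arrayed compounds as a control protein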
# Chain of Streptavidin (Streptomyces avidinii) (P22629 whole entry, looked up): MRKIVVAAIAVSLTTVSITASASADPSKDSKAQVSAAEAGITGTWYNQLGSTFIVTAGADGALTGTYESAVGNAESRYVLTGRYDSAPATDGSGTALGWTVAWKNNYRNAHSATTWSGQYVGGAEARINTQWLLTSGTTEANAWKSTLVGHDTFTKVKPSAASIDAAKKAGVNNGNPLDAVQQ
# [16] = probe aInhba binding on compound microarray – biochemical, small-molecule microarray, 635/667 nm fluorescence, primary screen (AID 1148); details: higher = more signal;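 further: score merges 667nm spot fluorescence with signal-to-noise for antibody binding to printed compounds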
# Torsin-1A (Homo sapiens) [17] = target: Torsin-1A (Homo sapiens) (UniProt O14656); assay: TOR1A wild-type binding on microarray – cell lysate, small-molecule microarray, lysate, 635/667 nm, primary screen (AID 1149); details: COS7 hTOR1A-WT lysate, 635 nm fluorescence, higher = more signal
# Chain of Torsin-1A (Homo sapiens) (O14656 whole entry, looked up): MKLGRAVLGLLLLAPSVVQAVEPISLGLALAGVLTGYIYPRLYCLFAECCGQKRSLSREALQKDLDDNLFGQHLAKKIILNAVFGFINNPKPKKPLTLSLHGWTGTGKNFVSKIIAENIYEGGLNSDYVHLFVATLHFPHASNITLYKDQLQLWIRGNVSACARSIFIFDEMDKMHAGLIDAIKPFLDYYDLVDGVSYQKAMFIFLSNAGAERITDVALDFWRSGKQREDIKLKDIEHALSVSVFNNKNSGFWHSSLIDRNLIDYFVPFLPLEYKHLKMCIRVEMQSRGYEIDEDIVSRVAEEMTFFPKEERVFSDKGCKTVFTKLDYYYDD
# Torsin-1A (Homo sapiens) [18] = target: Torsin-1A (Homo sapiens) (UniProt O14656); assay: torsin A mutant lysate binding on microarrays – cell lysate, small-molecule microarray, COS7 lysate, 635/667 nm fluorescence, primary screen (AID 1150); details: COS7 hTOR1A mutant lysate, 635 nm fluorescence, higher = more signal;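 further: score pools 667 nm emission and signal to noise measuring lysate protein binding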
# [19] = test system: Sonic hedgehog protein (Shh); assay: Sonic hedgehog microarray binding compounds – biochemical, small-molecule microarray, 635/667 nm fluorescence, primary screen (AID 1151); details: 635 nm fluorescence, higher = more signal;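 further: Shh protein binding to compounds spotted on small-molecule microarray slides; score combines spot fluorescence intensity with signal-to-noise across triplicate slides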
Structure (SMILES),composite z-score [1],composite z-score [2],composite z-score [3],composite z-score [4],composite z-score [5],composite z-score [6],z-score [7],composite z-score (Lefty1),composite z-score [8],z-score [9],composite z-score [10],z-score [11],z-score [12],z-score [13],z-score [14],composite z-score [15],composite z-score [16],composite z-score (Torsin-1A (Homo sapiens) [17]),composite z-score (Torsin-1A (Homo sapiens) [18]),composite z-score [19]
COC(=O)[C@H](Cc1ccccc1)N1CC(/C=C/C2CC2)=C[C@H]1[C@H](O)Cc1ccccc1,-0.0173,0.921,0.437,0.667,0.582,0.526,-0.267,0.545,0.958,-0.807 (inactive),-0.0412,-2.83 (inactive),0.954 (inactive),2.1 (inactive),18.9 (active),0.626,-0.0523,0.211,0.188,0.593
C=CCC(OC(C)=O)[C@@H]1[C@@H](N(Cc2ccc(-c3cccc(C(F)(F)F)c3)o2)C(=O)c2ccc(C)cc2)c2cc(OCCCO)ccc2N1C(=O)c1ccc2ccccc2c1 (stereo not given in full),-0.276,-0.207,0.187,0.188,0.908,0.0013,1.23,0.398,-0.0998,-0.0536 (inactive),0.0344,-0.478 (inactive),-1.39 (inactive),-0.519 (inactive),0.291 (inactive),0.203,-0.024,-0.361,-0.0628,0.772
C[N+](C)(C)CCCCCCNC(=O)[C@H]1C[C@H]2C(=O)N[C@@H](Cc3ccccc3)C(=O)N2[C@H]1c1ccc(O)cc1,1.32,0.0251,-0.208,-0.222,1.34,0.916,0.0402,1.34,0.112,-0.555 (inactive),0.121,-0.56 (inactive),0.271 (inactive),-1.08 (inactive),-0.227 (inactive),-0.215,-0.0695,0.561,0.313,1.94
C=CCC(OC(C)=O)[C@@H]1[C@@H](N(Cc2ccc(-c3ccccc3)cc2)C(=O)Cc2ccc(F)cc2)c2cc(OCCCO)ccc2N1C(=O)Cc1ccc(OC)cc1 (stereo not given in full),-0.148,-0.212,0.328,0.397,0.508,-0.472,0.626,-0.0463,0.687,-0.51 (inactive),0.205,0.145 (inactive),0.729 (inactive),1.25 (inactive),1.1 (inactive),0.586,-0.128,0.106,-0.751,0.164
Cc1cc(C)cc(N2C(=O)CSC2c2cccc([N+](=O)[O-])c2)c1 (stereo not given),2.27,1.22,1.55,1.03,0.45,0.963,0.492,1.53,1.1,-0.992 (inactive),0.423,-0.894 (inactive),0.75 (inactive),-0.438 (inactive),-1.04 (inactive),1.2,0.0506,0.337,0.526,0.899
[N-]=[N+]=NCc1ccccc1C[C@]1(C(N)=O)N=C(c2ccc(OCCCO)cc2)O[C@H]1c1ccccc1,0.409,1.21,0.196,0.496,1.31,-0.653,0.658,-0.625,1.14,0.856 (inactive),0.0841,-3.8 (inactive),-1.02 (inactive),0.101 (inactive),0.0159 (inactive),0.363,0.0227,0.851,0.885,-1.23
NCCCCCNC(=O)[C@@H]1C[C@@H]2C(=O)NCC(=O)N2[C@@H]1c1cccc(OCCO)c1,2.23,1.16,0.551,0.47,1.45,1.17,-0.552,1.55,0.951,-0.637 (inactive),0.468,0.267 (inactive),0.771 (inactive),-0.667 (inactive),-0.496 (inactive),0.519,0.188,0.666,0.59,1.29
COCCOC(=O)N1C(=O)[C@@]2(c3cc(C#Cc4ccc(OC)cc4)ccc31)[C@H](c1ccc(O)cc1)N1[C@H](c3ccccc3)[C@H](c3ccccc3)OC(=O)[C@H]1[C@@H]2C(=O)N1CCCCCCC1,-1.01,1.11,0.415,0.377,1.25,0.408,-0.421,0.391,0.484,-0.564 (inactive),0.608,-0.86 (inactive),-0.144 (inactive),0.0653 (inactive),0.895 (inactive),1.25,1.12,-0.0107,0.913,0.379
C=C(C)C1CCC(C(O)C2C=CC3C(=O)N(C)C(=O)C3N2N2CCCCC2)CC1 (stereo not given),1.17,1.24,0.525,0.884,1.21,0.286,0.32,0.962,1,0.344 (inactive),0.467,0.635 (inactive),-0.0283 (inactive),0.622 (inactive),0.924 (inactive),1.61,0.143,0.476,1.34,0.758
COc1ccc([Si](C)(C)[C@@H]2[C@@H](CC(=O)N3Cc4ccccc4C[C@H]3CO)O[C@]3(C(=O)N(C)c4ccccc43)[C@H]2C)cc1,1.94,1.17,0.0712,0.855,1.52,1.68,0.0779,1.57,1.02,-0.497 (inactive),0.269,-7.08 (inactive),-1.58 (inactive),10.2 (active),-1.92 (inactive),1.64,0.189,0.783,0.741,2.03
